# According to PubChem BioAssay (EPA / NIEHS):
# Results filed as inconclusive are left out. Activity calls are given as the source filed them. How the source made its calls: active means hit-call score of the fitted dose curve at least 0.9, where 1 is the maximum; inconclusive means response in the unintended direction; inactive means score below 0.9.
# Assay: CCTE_Mundy_HCI_iCellGluta_NOG_NeuriteCount: CCTE's Neurite Outgrowth Assay in iCellGluta cells for Neurite Count, Mundy Lab (AID 2284342);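 further: chemical exposure about 48 hours starting 2 hours after plating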
# Method: CCTE_Mundy_HCI_iCellGluta_NOG is a multiplexed, cell-based-readout assay that uses iCell GlutaNeurons from FUJIFILM Cellular Dynamics, Inc. (FCDI), human glutamatergic enriched neurons derived from induced pluripotent stem (iPS) cells, with measurements taken at 50.33 hours after chemical dosing in a microplate: 96-well plate.CCTE_Mundy_HCI_iCellGluta_NOG_NeuriteCount is one of four components of the CCTE_Mundy_HCI_iCellGluta_NOG assay. It measures neurite outgrowth related to number of neurites using High Content Imaging of fluorescently labelled markers.Data from the assay component CCTE_Mundy_HCI_iCellGluta_NOG_NeuriteCount was analyzed at the endpoint CCTE_Mundy_HCI_iCellGluta_NOG_NeuriteCount in the positive analysis fitting direction relative to DMSO as the negative control and baseline of activity. Using a type of morphology reporter, loss-of-signal activity can be used to understand developmental effects.
# Exposure starts 2 hours post-plating by adding 10 ul of the working solution to 90 ul of media in the wells for a 1/10 dilution. Forty-eight hours after chemical treatment cells are fixed by direct addition of 100 ul of warm (37C) Dulbecco's phosphate buffered saline (DPBS) fixative solution containing 8% paraformaldehyde, 8% sucrose, and 0.1% of 3 mg/ml Hoechst 33342 into each well. Primary antibodies are prepared by dilution in Immunocytochemical Staining Buffer (ISB), 10X Dulbecco's PBS, 0.1% Saponin, 5% Bovine Serum Albumin, 0.5% NaN3 (Sodium Azide) and betaIII-tubulin (rabbit anti-betaIII-tubulin, 1:800) followed by Alexa Fluor-488 secondary (1:500) to label neuronal cell bodies and neurites. A Cellomics ArrayScan VTi HCS Reader is used for automated image acquisition and analysis of neurite outgrowth.
SMILES,outcome,AC50
CC1(C)C(C=C(Cl)Cl)C1C(=O)O[C@H](C#N)c1cccc(Oc2ccccc2)c1 (stereo partly specified),inactive,–
CC1(C)C(C=C(Cl)c2ccc(Cl)cc2)C1C(=O)OC(C#N)c1ccc(F)c(Oc2ccccc2)c1 (stereo unspecified),–,74.1 µM (active)
CCOP(=S)(OCC)SCS(=O)C(C)(C)C (stereo unspecified),inactive,–
CCOP(=O)(OCC)SCSCC,–,49.8 µM (active)
COP(=O)(OC)SCN1C(=O)c2ccccc2C1=O,inactive,–
CC1(C)[C@@H](C=C(Cl)Cl)[C@@H]1C(=O)O[C@@H](C#N)c1ccc(F)c(Oc2ccccc2)c1,inactive,–
CCOP(=O)(Oc1cnc(C(C)(C)C)nc1)OC(C)C (stereo unspecified),inactive,–
CCOP(=O)(OCC)SCSC(C)(C)C,–,21.9 µM (active)
CCOP(=O)(OCC)OC(Cl)C(Cl)(Cl)Cl (stereo unspecified),inactive,–
[CH3][Hg][Cl],–,0.0965 µM (active)
CC(=O)[O-].[Tl+],–,2.26 µM (active)
CC1(C)[C@H](C=C(Cl)Cl)[C@@H]1C(=O)O[C@@H](C#N)c1cccc(Oc2ccccc2)c1,inactive,–
[Cd+2].[Cl-].[Cl-],–,11.4 µM (active)
C#CCN(C)[C@H](C)Cc1ccccc1,inactive,–
Cn1nc(C(F)(F)F)c(CS(=O)(=O)C2=NOC(C)(C)C2)c1OC(F)F,inactive,–
CC1(C)[C@H](C=C(Cl)Cl)[C@H]1C(=O)OCc1c(F)c(F)cc(F)c1F,–,19.9 µM (active)
